Screens from PubChem.
Only some compounds are listed: those with a hit (about 2.4% of all), similar ones and a draw of the others.
HSF1 inhib – HSF1 inhibition | NIH3T3-HGL HSE-luciferase, MG132-induced, luminescence 8 h; active compounds read low | activity change, negative = inhibition, % at 7.5 µM (by protocol) | actives 0.77% (n = 300,000);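 active = more than half of replicate wells show activity change below -50%, luminescence cut by over half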;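 note: luciferase reports HSF-1 transcriptional activity via heat shock element; 0% = median of DMSO wells and -100% = zero luminescence signal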
STAT3 blocker – reduces IL-6 driven STAT3 reporter signal. U3A cells, IL-6 STAT3-luciferase reporter, luminescence; host cell line lacks STAT1. actives 0.89% (n = 190,000). inhibition, % at 5.5 µM;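 active = inhibition above the mean inhibition across all screened compounds plus 3 SD, cut at about 44% in these data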;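 note: 0% = DMSO only wells and 100% = 100 µM nifuroxazide control wells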
HSP90 inh – HSP90 refolding inhibition in rabbit reticulocyte lysate; luciferase refolding luminescence, 3 h; inhibition, % at 5.6 µM; actives 0.91% (n = 290,000); AID 1789;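 active = inhibition above the screen-wide mean plus 3 SD, computed separately per campaign, cut at about 16% in these data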;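 note: 0% = DMSO wells and 100% = 60 µM geldanamycin wells; inhibitors lower the luminescence because luciferase stays unfolded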
C8 TRAIL sens – sensitizes caspase-8 expressing cells to TRAIL; inhibition (viability loss, TRAIL sensitization), % at 10 µM; actives 1% (n = 360,000); NB7+C8 cells + TRAIL, ATPlite viability luminescence;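 active = compounds causing at least 50% loss of cell viability in the single-dose screen, relative to plate controls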
STAT1 blocker – STAT1 signaling inhibition; NIH 3T3 STAT1-luciferase reporter, IFN-gamma, luminescence; actives 0.35% (n = 200,000); AID 920; inhibition, % at 5.5 µM;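 active = inhibition above a set limit, the mean inhibition across all tested compounds plus 3 SD, cut at about 34% in these data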;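 note: 0% = IFN-gamma with DMSO and 100% = IFN-gamma with 300 µM nifuroxazide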
PPC-1+TRAIL kill – PPC-1 cancer cell killing with TRAIL present; PPC-1 cells + TRAIL, ATPLite viability luminescence; cell killing (% activity), % at 4 µM or 5 µM; actives 0.41% (n = 220,000); AID 1443;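 active = cell killing above 50% in the first pass at 4 µM, then a duplicate retest at 5 µM averaging 50% or more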;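 note: plate controls were cells with TRAIL plus DMSO for no effect and medium-only wells lacking cells for full effect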
* hit, by the source's call; ? = inconclusive; nt = not tested or not shown.

SMILES	HSF1 inhib	STAT3 blocker	HSP90 inh	C8 TRAIL sens	STAT1 blocker	PPC-1+TRAIL kill
Nn1cnc2c(ncn2C2OC(CO)C(O)C2O)c1=O (centres undefined)	nt	nt	nt	0.4	nt	nt
Cc1ccc(C(=O)Nc2ccc(Cl)cc2C)c(Cl)c1	49.1	37.2	1.9	55.3*	-29.0	43.5
CC(NC(=O)c1ccc2c(c1)OCO2)c1ccccc1 (centres undefined)	-71.5*	nt	-4.1	-2.4	nt	nt
O=C(CCNS(=O)(=O)c1ccc(OC(F)(F)F)cc1)Nc1cccc(S(=O)(=O)N2CCCC2)c1	nt	nt	nt	-0.9	nt	nt
c1ccc2nc3c(nc2c1)[nH]c1ccccc13	26.9	-12.5	-2.6	51.9*	-66.0	31.2
CCOC(=O)C1CCN(C(=O)c2ccc(S(=O)(=O)Nc3ccccc3Cl)cc2)CC1	nt	nt	nt	-5.7	nt	nt
COC(=O)C1=C(C)N(CCCC(=O)O)C(=O)NC1c1ccccc1Cl (centres undefined)	-64.3*	nt	nt	-11.1	nt	nt
CN(C)c1ccc(/C=N/Nc2nncc3ccccc23)cc1	6.3	nt	3.3	65.8*	nt	nt
CCOCC(=O)Nc1nc(C)cc(C)n1	-4.9	-2.0	-3.1	1.2	-1.1	16.5
CCOC(=O)C1CCCN(CCC(=O)Nc2cc(OC)ccc2OC)C1 (centres undefined)	-51.5*	nt	0.8	20.1	nt	nt
Cc1cc(C(=O)COC(=O)c2cccc(NS(C)(=O)=O)c2)c(C)n1CC1CCCO1 (centres undefined)	nt	nt	nt	58.8*	nt	nt
Cc1cccc(NC(=S)NNC(=O)c2ccc3c(c2)OCO3)c1	14.7	11.2	-2.8	50.4*	-22.9	48.1
CC1(C)N=C(N)N=C(N)N1c1ccc(OCCCOc2ccccc2)c(Cl)c1	0.8	nt	-0.9	71.4*	nt	41.1
Clc1ccc(Nc2ccc(Cl)nn2)cc1	-54.5*	nt	3.4	-11.8	nt	3.7
CCOC(=O)c1ccc(NC(=O)c2nc[nH]c2C(=O)NCCNC(=O)c2[nH]cnc2C(=O)Nc2ccc(C(=O)OCC)cc2)cc1	nt	nt	nt	92.3*	nt	nt
Cc1cccc(C(=O)OCC(=O)c2ccc3c(c2)OCO3)c1O	45.1	nt	3.9	27.6	nt	nt
COc1ccc(C2=Nc3ccccc3N(C(=O)c3cccnc3)C2C(=O)NC2CCCC2)cc1 (centres undefined)	nt	nt	nt	-16.4	nt	nt
C=CCn1c(C)cc(C(=O)CSc2nnc(NCc3ccccc3)s2)c1C	nt	-3.5	0.2	28.5	-12.8	nt
O=C1C(=O)c2c(ccc3ccccc23)-c2ccccc21	nt	nt	nt	67.0*	nt	nt
CCN1C(c2ccc(F)cc2)=CS/C1=C(/C#N)c1nnc2n1-c1ccccc1SC2	nt	nt	nt	0.8	nt	nt
COc1cccc(/C=C2/SC(=O)N(C)C2=O)c1OCc1ccc(C(=O)O)cc1	7.3	4.3	-2.3	-1.3	-5.9	18.8
CCN(CC)C(=O)C1=C(C)N(Cc2ccccc2)C(=O)C(CC(=O)NCc2cccc3ccccc23)C1 (centres undefined)	nt	nt	nt	-4.2	nt	nt
COc1cccc2oc3cc(C#Cc4ccccn4)ccc3c(=O)c12	19.4	nt	-2.1	nt	nt	nt
N#C/C(=C\c1ccc(-c2ccc(C(=O)O)cc2)o1)C(=O)Nc1ccc(F)cc1	0.8	nt	-3.0	13.8	nt	nt
COc1ccc(C(O)c2ncc(-c3ccccc3Cl)[nH]2)cc1F (centres undefined)	nt	nt	nt	3.5	nt	nt
SMILES	HSF1 inhib	STAT3 blocker	HSP90 inh	C8 TRAIL sens	STAT1 blocker	PPC-1+TRAIL kill
CCC(CO)Nc1ncnc2c1cnn2-c1ccc(Cl)cc1 (centres undefined)	?	19.6	26.7*	30.0	-51.6	26.5
O=C(c1ccccc1)c1ncc[nH]1	8.9	nt	0.2	0.1	nt	nt
O=C(NCc1nnnn1-c1ccc(F)cc1)c1ccc2c(c1)OCO2	nt	nt	nt	-0.9	nt	nt
OCCCNc1cc(-c2ccnc(Nc3cccc(Cl)c3)n2)ccn1	-58.3*	nt	nt	33.4	nt	49.5
O=C(CC(Nc1ccc(Cl)cc1)C(=O)O)c1ccccc1 (centres undefined)	23.6	26.6	-3.1	61.6*	-49.9	44.1
CC(=O)N1CCN(CC(=O)Nc2ccccc2Sc2ccc(Cl)cc2)CC1	1.2	-2.1	0.2	-1.9	10.6	13.4
CN1C(=CC=C2C=C(I)C(=O)C(I)=C2)C(C)(C)c2ccccc21	nt	nt	3.4	23.9	nt	50.2*
COc1ccc(-c2cc(C(=O)NCc3ccc(C(F)(F)F)cc3)[nH]n2)c(C)c1	nt	nt	nt	-5.9	nt	nt
OCc1nc2ccccc2n1CCCc1ccccc1	nt	nt	nt	-2.2	nt	nt
COc1ccccc1N1C(N)=NC(N)=NC1(C)C	-3.1	4.7	-3.2	-0.5	0.6	18.6
Cc1ccc(F)c(S(=O)(=O)NC(=O)C2(C)CCN2C(=O)c2cccc3ccccc23)c1 (centres undefined)	nt	nt	nt	-4.7	nt	nt
O=c1[nH]c(Nc2ccc(F)cc2)cc2ccccc12	1.7	3.0	16.4*	1.5	-9.4	21.8
O=C(Nc1ccc2c(c1)OCCO2)NC1CCCCC1	19.0	20.9	10.3	54.9*	-31.8	44.4
Cc1ccc(NC(=O)CN2C(=O)NC(C)(CCc3ccccc3)C2=O)cc1 (centres undefined)	3.6	-1.1	-1.4	-6.5	-10.1	8.5
O=C(Nc1ncccc1O)c1ccc2ccccc2c1	21.1	nt	16.9*	28.8	nt	nt
O=C(Nc1ccc(OCC(F)(F)C(F)F)c(C(F)(F)F)c1)c1ccccc1O	37.8	-16.1	-4.2	58.4*	6.0	0.8
O=C(Nc1ccc(C(=O)N2CCCC2)cc1)c1ccccc1F	11.2	2.7	0.8	4.3	-12.1	10.7
CN=c1sc2c(n1C)C(=O)c1ccccc1C2=O	nt	nt	nt	75.8*	nt	nt
COc1cccc(-c2cn3nc4c(nc3n2)CCCC4)c1	-9.7	15.7	-0.6	53.2*	-65.9	3.3
COc1cccc(-c2cc3nc(-c4ccccc4)cc(=O)n3[nH]2)c1	4.6	nt	2.7	41.0*	nt	nt
Cc1ccc(C2N(C)C(=O)c3ccccc3N2C)cc1 (centres undefined)	-2.0	nt	-2.5	-0.4	nt	nt
CC1=C(C(=O)N2CCCCCC2)CC(CC(=O)NC(c2ccccc2)c2ccccc2)C(=O)N1CCC1=CCCCC1 (centres undefined)	nt	nt	nt	19.2	nt	nt
O=C(Nc1ccc(N2CCCCCC2)cc1)c1ccccc1Cl	29.0	-2.7	-0.5	-25.2	-53.1	15.9
CN(C)C(=O)c1ccc(Cc2cn(C)c3ccccc23)nc1	nt	nt	nt	-0.5	nt	nt
CCc1nc2c(OCC(=O)c3ccc(Cl)cc3Cl)cccn2c1N(C)C(=O)COc1ccccc1	nt	nt	nt	-10.7	nt	nt
CCC(CO)NCc1ccc(OCC(=O)Nc2cccc(C(F)(F)F)c2)c(OC)c1 (centres undefined)	nt	12.7	1.6	11.6	1.8	51.9*
O=C1c2ccccc2NC(c2ccc(O)cc2)N1/N=C/c1ccc(O)cc1 (centres undefined)	28.5	-18.0	6.2	9.4	-24.7	26.1
Cc1cc(NCCCCCCCNc2cc(C)nc3cc([N+](=O)[O-])ccc23)c2ccc([N+](=O)[O-])cc2n1	-15.4	nt	nt	57.6*	nt	nt
CCCC[n+]1ccn(C2=C([O-])c3ccccc3C(=O)/C2=N\S(=O)(=O)c2ccc(Br)cc2)c1	-3.4	-4.2	1.2	55.9*	-1.1	24.8
